Results on 8 molecules are retold here after PubChem BioAssay (Tox21).

Results filed as inconclusive are left out. Calls of active or inactive are those of the source. Unless noted, calls come from the whole dose curve; as a rule, active = well fitted curve in the direction sought with a large enough effect in the repeat runs; inconclusive = weak or mixed curves; inactive = no such curve, though single readings can be large; an effect the other way counts as inactive or inconclusive.

Test [1] deals with Peroxisome proliferator-activated receptor gamma (Homo sapiens) (UniProt P37231). Nature of the test: qHTS assay to identify small molecule antagonists of the peroxisome proliferator-activated receptor gamma (PPARg) signaling pathway (AID 743191; calls by dose curve; note: nearly all actives have a fitted effect of over 30% in size; note: potency is the fitted concentration of half-maximal effect). The essentials:
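Beta-lactamase reporter under UAS control in HEK293H PPARg-bla cells; compound treatment 17 h at 37C. Read-out: fluorescence intensity after 1 h room-temperature incubation with LiveBLAzer B/G FRET substrate.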
(In general: qHTS replaces the single test concentration by a dilution series.)

A short description of test [2]: qHTS assay to identify small molecule antagonists of the peroxisome proliferator-activated receptor gamma (PPARg) signaling pathway - cell viability counter screen (AID 743194). Note: nearly all actives have a fitted effect of over 55% in size. An outline of the steps: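 Viability was measured as CellTiter-Glo luminescence in GeneBLAzer PPARg UAS-bla HEK293H cells. These cells had been exposed 17 h at 37 C to compounds together with rosiglitazone at 50 nM final, with the beta-lactamase readout taken in the same wells.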

Test [3] can be described thus: qHTS assay for small molecule agonists of the antioxidant response element (ARE) signaling pathway (AID 743202; active = well fitted activation curve with a large enough effect in the signal ratio in the repeat runs, not every such curve was filed as active; the % refers to the signal ratio). The essentials: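 Beta-lactamase reporter activity, read as fluorescence intensity, reflects ARE/Nrf2 pathway induction in HepG2 cells after 16 h compound exposure at 37 C; substrate loading was 2 h at room temperature.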
Test [4] in a line: qHTS assay for small molecule agonists of the antioxidant response element (ARE) signaling pathway - cell viability counter screen (AID 743203; calls by dose curve; note: nearly all actives have a fitted effect of over 55% in size). The essentials: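 ATP content via CellTiter-Glo luminescence served as the viability measure. Cells: ARE-bla HepG2, 2,000 per well. Exposure: 16 hrs, 37C/5% CO2.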
Test [5] can be described thus: qHTS assay for small molecule activators of the heat shock response signaling pathway - cell viability counter screen (AID 743209). Note: nearly all actives have a fitted effect of over 50% in size. The essentials:
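Compounds dissolved in DMSO were added to overnight-plated HSE-bla HeLa cells and left 5 h at 37 C. Cell viability was quantified by luminescence using CellTiter-Glo.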

Test [6] is described as follows: qHTS assay for small molecule activators of the heat shock response signaling pathway (AID 743210; active = well fitted activation curve with a large enough effect in the signal ratio in the repeat runs, with a control signal flat, not every such curve was filed as active; the % refers to the signal ratio;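 note: HeLa cells with beta-lactamase reporter driven by heat shock elements; series mostly up to about 63 µM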). The essentials:
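Fluorescence from a cleaved B/G FRET substrate (2.5 h, room temp) reports HSE-driven beta-lactamase in HeLa cells treated 5 h at 37 C with DMSO-dissolved compounds.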

A short description of test [7]: qHTS assay to identify small molecule agonists of the peroxisome proliferator-activated receptor delta (PPARd) signaling pathway - cell viability counter screen (AID 743211). Note: nearly all actives have a fitted effect of over 55% in size. An outline of the steps:
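HEK293H PPARd-bla, 3000 cells/well; 5 h preincubation 37C/5% CO2; cpd in DMSO, 17 h 37C; B/G FRET substrate 2 h RT; CellTiter-Glo 30 min RT, luminescence.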

Test [8] has as its target Peroxisome proliferator-activated receptor delta (Homo sapiens) (UniProt Q03181). Nature of the test: qHTS assay to identify small molecule agonists of the peroxisome proliferator-activated receptor delta (PPARd) signaling pathway (AID 743212; calls by dose curve). An outline of the steps:
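Steps: seed PPARd-bla HEK293H cells; incubate 5 h, 37 C, 5% CO2; add compounds in DMSO; incubate, 37 C; add LiveBLAzer B/G FRET substrate; hold 2 h at room temperature; measure fluorescence.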

The target is the same in test [9]. The experiment in a line: qHTS assay to identify small molecule antagonists of the peroxisome proliferator-activated receptor delta (PPARd) signaling pathway (AID 743215; active = well fitted inhibition curve with a large enough effect in the signal ratio in the repeat runs, not every such curve was filed as active; the % refers to the signal ratio; note: series mostly up to about 62 µM). The essentials:
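Here, a reporter line (HEK293H, beta-lactamase under a UAS) measures PPARd signaling. Compounds are tested against agonist L165041 at 300 nM final concentration over 17 h at 37 C, with fluorescence read after substrate.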

A short description of test [10]: qHTS assay to identify small molecule agonists of the farnesoid-X-receptor (FXR) signaling pathway - cell viability counter screen (AID 743218). Note: nearly all actives have a fitted effect of over 45% in size. The essentials: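 Quantitative HTS counter screen measuring ATP-based viability via CellTiter-Glo luminescence in HEK 293T cells carrying a UAS-driven beta-lactamase reporter, after 16 h compound exposure at 37 C.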
Test [11] is described as follows: qHTS assay to identify small molecule antagonists of the farnesoid-X-receptor (FXR) signaling pathway - cell viability counter screen (AID 743221; active = well fitted cell-killing curve with a large enough effect in the repeat runs, not every such curve was filed as active; note: nearly all actives have a fitted effect of over 50% in size). The essentials:
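Luminescence from CellTiter-Glo measures cytotoxicity in GeneBLAzer FXR-UAS-bla HEK 293T cells. Cells were exposed to compounds with 50 uM chenodeoxycholic acid (final) for 16 h at 37 C, in wells also used for the reporter readout.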

Test [12] addresses Vitamin D3 receptor (Homo sapiens) (UniProt P11473). The experiment in a line: qHTS assay to identify small molecule agonists of the vitamin D receptor (VDR) signaling pathway (AID 743222; calls by dose curve). An outline of the steps:
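Tox21 cell reporter format: VDR-bla line, 16 h compound exposure in 5% CO2 at 37C, then fluorescence intensity after 2 h with LiveBLAzer B/G FRET substrate.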

The target is the same in test [13]. The experiment in a line: qHTS assay to identify small molecule antagonists of the vitamin D receptor (VDR) signaling pathway (AID 743223; active = well fitted inhibition curve with a large enough effect in the signal ratio in the repeat runs, not every such curve was filed as active; the % refers to the signal ratio). An outline of the steps: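 Antagonist mode uses 1alpha,25-dihydroxyvitamin D3 at 3 nM final as stimulus. VDR-bla cells receive compounds in DMSO, incubate 16 h at 37C, then a beta-lactamase FRET substrate for 2 h at room temperature before fluorescence measurement.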

Test [14] has as its target Aryl hydrocarbon receptor (Homo sapiens) (UniProt P35869). Nature of the test: qHTS assay to identify small molecule that activate the aryl hydrocarbon receptor (AhR) signaling pathway (AID 743085).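 Note: HG2L7.5c1 human HepG2 liver cells with stably integrated DRE-driven firefly reporter; series mostly up to about 70 µM; nearly all actives have a fitted effect of over 15% in size.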 An outline of the steps:
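Cell line HG2L7.5c1 (human hepatoma, 20× DRE-luc). Plated, 5 h 37C, compound/DMSO added, 24 h 37C. CellTiter-Fluor 30 min 37C → fluorescence; then ONE-Glo 30 min RT → luminescence.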

Test [15] is described as follows: qHTS assay to identify small molecule that activate the aryl hydrocarbon receptor (AhR) signaling pathway - cell viability counter screen (AID 743086). Note: series mostly up to about 70 µM; nearly all actives have a fitted effect of over 45% in size. The essentials: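 Cytotoxicity counter screen: CellTiter-Fluor signal (30 min, 37 C) in 4000 HepG2 cells/well carrying the DRE-luciferase reporter, following 24 h compound exposure at 37 C.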
Test [16] can be described thus: qHTS assay to identify small molecule antagonists of the peroxisome proliferator-activated receptor delta (PPARd) signaling pathway - cell viability counter screen (AID 743213). Note: nearly all actives have a fitted effect of over 50% in size. The essentials:
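Agonist-stimulated (L165041, 300 nM final) HEK293H PPARd UAS-bla cells are exposed to compounds for 17 h at 37 C, and ATP-based luminescence (CellTiter-Glo) from the same wells reports cytotoxicity.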

Test [17] concerns the target Bile acid receptor (Homo sapiens) (UniProt Q96RI1). Nature of the test: qHTS assay to identify small molecule agonists of the farnesoid-X-receptor (FXR) signaling pathway (AID 743220; active = well fitted activation curve with a large enough effect in the signal ratio in the repeat runs, not every such curve was filed as active; the % refers to the signal ratio). The essentials: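 FXR-UAS-bla HEK 293T cells carrying a UAS-driven beta-lactamase reporter were plated for 5 h at 37C/5% CO2, then exposed to DMSO-dissolved Tox21 10K compounds for 16 h at 37C. A LiveBLAzer B/G FRET substrate was loaded for 2 h at room temperature before fluorescence reading.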

For test [18] the target is unchanged. Nature of the test: qHTS assay to identify small molecule antagonists of the farnesoid-X-receptor (FXR) signaling pathway (AID 743217; active = well fitted inhibition curve with a large enough effect in the signal ratio in the repeat runs, not every such curve was filed as active; the % refers to the signal ratio). An outline of the steps:
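Test compounds are pin-transferred onto FXR-bla HEK 293T cells, then chenodeoxycholic acid is added at 50 uM final. After 16 h at 37 °C, LiveBLAzer B/G substrate is applied for 2 h at room temperature and fluorescence read.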

In test [19] the target is Peroxisome proliferator-activated receptor gamma (Homo sapiens) (UniProt P37231). The experiment in a line: qHTS assay to identify small molecule agonists of the peroxisome proliferator-activated receptor gamma (PPARg) signaling pathway (AID 743094; active = well fitted activation curve with a large enough effect in the signal ratio in the repeat runs, not every such curve was filed as active; the % refers to the signal ratio). An outline of the steps: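 Agonism was assessed in a beta-lactamase reporter system, HEK293H cells with a stably integrated UAS-bla construct under PPARg control; the 17 h treatment at 37C preceded a 1 h room-temperature FRET substrate read.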
Sequence of Peroxisome proliferator-activated receptor gamma (Homo sapiens) (P37231 whole entry, looked up): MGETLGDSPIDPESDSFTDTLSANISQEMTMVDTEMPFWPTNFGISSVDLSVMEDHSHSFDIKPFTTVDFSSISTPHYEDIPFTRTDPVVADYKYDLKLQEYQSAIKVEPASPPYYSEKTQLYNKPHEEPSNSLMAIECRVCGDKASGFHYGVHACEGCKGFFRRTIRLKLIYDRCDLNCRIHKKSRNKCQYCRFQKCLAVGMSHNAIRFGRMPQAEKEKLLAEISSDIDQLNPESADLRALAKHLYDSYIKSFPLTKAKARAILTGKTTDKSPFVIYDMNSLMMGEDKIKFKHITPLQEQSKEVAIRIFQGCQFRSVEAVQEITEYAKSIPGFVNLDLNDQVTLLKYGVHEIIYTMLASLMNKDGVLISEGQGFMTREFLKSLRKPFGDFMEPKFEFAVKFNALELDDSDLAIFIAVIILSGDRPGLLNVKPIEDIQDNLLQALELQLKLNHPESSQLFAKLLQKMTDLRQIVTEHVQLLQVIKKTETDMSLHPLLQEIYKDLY

Sequence of Vitamin D3 receptor (Homo sapiens) (P11473 whole entry, looked up): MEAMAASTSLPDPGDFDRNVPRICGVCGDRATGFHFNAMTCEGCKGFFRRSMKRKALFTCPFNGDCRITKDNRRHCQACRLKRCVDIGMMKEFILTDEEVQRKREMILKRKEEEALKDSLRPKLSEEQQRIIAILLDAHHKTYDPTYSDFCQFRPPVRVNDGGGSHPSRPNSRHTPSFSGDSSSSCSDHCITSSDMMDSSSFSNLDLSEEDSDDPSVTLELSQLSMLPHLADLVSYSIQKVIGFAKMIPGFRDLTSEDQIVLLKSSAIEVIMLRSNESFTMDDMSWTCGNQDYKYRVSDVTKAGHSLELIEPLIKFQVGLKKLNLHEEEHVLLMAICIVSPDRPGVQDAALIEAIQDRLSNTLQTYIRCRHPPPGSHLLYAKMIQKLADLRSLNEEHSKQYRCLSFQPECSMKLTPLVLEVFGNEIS
Sequence of Peroxisome proliferator-activated receptor delta (Homo sapiens) (Q03181 whole entry, looked up): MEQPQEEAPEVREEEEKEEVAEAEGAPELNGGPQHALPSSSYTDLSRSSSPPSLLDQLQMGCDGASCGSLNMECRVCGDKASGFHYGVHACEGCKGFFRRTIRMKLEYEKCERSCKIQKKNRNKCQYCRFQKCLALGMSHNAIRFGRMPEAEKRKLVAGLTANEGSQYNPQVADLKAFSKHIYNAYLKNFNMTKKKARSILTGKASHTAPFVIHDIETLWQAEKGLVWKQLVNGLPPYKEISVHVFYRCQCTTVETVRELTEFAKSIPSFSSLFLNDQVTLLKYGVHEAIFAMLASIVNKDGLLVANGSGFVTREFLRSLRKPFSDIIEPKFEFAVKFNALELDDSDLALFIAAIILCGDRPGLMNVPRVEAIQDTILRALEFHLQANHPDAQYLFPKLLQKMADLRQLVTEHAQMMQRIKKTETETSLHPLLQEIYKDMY
Sequence of Bile acid receptor (Homo sapiens) (Q96RI1 whole entry, looked up): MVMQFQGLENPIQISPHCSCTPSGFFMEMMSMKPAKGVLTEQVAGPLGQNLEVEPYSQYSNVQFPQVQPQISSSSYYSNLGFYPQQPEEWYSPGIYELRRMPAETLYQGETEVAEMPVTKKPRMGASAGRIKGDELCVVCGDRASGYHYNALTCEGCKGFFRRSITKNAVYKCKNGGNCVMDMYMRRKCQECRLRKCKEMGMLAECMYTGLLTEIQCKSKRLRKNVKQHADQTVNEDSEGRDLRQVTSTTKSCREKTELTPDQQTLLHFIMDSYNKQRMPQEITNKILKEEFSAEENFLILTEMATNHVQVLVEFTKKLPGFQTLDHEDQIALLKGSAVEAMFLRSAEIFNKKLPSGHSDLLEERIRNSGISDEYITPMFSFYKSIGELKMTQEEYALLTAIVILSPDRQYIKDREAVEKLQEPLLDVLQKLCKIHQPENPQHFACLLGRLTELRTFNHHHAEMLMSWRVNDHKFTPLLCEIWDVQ
Sequence of Aryl hydrocarbon receptor (Homo sapiens) (P35869 whole entry, looked up): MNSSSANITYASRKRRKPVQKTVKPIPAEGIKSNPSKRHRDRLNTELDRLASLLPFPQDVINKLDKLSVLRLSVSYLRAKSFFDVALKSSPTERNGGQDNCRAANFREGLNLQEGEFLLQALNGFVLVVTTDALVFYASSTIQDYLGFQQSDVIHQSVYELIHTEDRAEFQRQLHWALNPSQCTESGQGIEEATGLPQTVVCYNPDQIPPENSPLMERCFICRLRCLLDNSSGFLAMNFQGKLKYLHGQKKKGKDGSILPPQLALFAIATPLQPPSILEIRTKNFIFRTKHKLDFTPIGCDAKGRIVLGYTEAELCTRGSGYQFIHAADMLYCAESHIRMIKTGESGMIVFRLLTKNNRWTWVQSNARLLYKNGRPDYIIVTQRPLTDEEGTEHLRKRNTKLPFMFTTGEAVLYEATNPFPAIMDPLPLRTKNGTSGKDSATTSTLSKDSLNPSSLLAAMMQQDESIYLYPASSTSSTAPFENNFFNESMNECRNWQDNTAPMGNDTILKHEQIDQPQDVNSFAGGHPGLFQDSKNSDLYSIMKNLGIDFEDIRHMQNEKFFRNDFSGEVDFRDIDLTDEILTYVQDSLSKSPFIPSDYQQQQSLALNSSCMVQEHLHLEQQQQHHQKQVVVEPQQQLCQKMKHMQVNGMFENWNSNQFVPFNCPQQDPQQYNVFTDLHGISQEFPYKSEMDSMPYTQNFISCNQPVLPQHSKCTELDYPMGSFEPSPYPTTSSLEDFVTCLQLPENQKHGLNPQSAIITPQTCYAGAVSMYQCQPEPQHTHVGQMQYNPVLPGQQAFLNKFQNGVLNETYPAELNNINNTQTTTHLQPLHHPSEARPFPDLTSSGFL

With `Cc1ccc(Cl)c(OCC(O)CNC(C)(C)C)c1` (configuration not stated), the Potency entry in test [1], in [2], in [3], in test [4], in test [7] and in test [8] was “inactive” each time. The Potency result in test [10] and in test [11] was “inactive” throughout. For the same molecule, the molecule was classed as inactive in [5], in test [6], in test [9], in test [12] and in test [13].
Regarding `Cc1cc(SC2=C(O)C[C@@](CCc3ccc(N)cc3)(C(C)C)OC2=O)c(C(C)(C)C)cc1CO`, the Potency entry in test [14], in test [15], in test [2], in test [4], in [7] and in [8] was “inactive” in each case. The Potency result in [16] and in [10] was “inactive” each time. Besides, the outcome in [5], in test [6], in test [17], in test [12] and in [13] was inactive.
Take `O=C(O)c1ccc2c(c1)nc(C(=O)NC1CCN(C3CC3)CC1)n2Cc1cc(-c2ccc(Cl)s2)on1`: the Potency entry in test [15], in test [3], in test [4], in test [7], in test [8] and in test [16] was “inactive” in each case. Also, the Potency entry in [11] was “inactive”. Also, in [1], the Potency was 3.13 µM (active). Also, the molecule was classed as inactive in test [5], in test [6], in test [18] and in [17].
For `CC(C)(C)c1cc(C=O)cc(C(C)(C)C)c1O`, the Potency entry in test [1], in [2], in test [3], in [4], in [16] and in [10] was “inactive” in each case. For the same molecule, the Potency result in [11] was “inactive”. Besides, the outcome in [5], in test [6], in test [18], in [17], in test [12] and in test [13] was inactive.
With `CC(C)C/C=C(\C=O)c1ccccc1`, the Potency result in test [14], in test [15], in [19], in test [1], in test [2] and in [3] was “inactive” each time. The Potency result in [4], in test [7], in test [8], in test [16] and in [10] was “inactive” throughout. The molecule was called inactive in test [5], in [6], in test [9], in test [17] and in test [13].
As to `Nc1ccc(C(=O)Oc2ccccc2)c(O)c1`, the Potency result in test [15], in test [19], in [1], in [2], in test [3] and in [4] was “inactive” each time. Besides, the Potency entry in test [7], in test [8], in test [16], in [10] and in test [11] was “inactive” in each case. For the same molecule, the molecule was called inactive in test [5], in test [6], in [18], in [17], in test [12] and in [13].
Regarding `COc1ccc(/C(C)=C/C(=O)O)c(OC)c1`, the Potency entry in [2], in test [4], in [7], in test [8], in [16] and in test [10] was “inactive” throughout. The Potency result in test [11] was “inactive”. Further, the molecule was called inactive in test [5], in test [6], in test [9], in [12] and in [13].
As for `C/C(=C\C(C)CC(C)CC(C)C)C1CC(=O)OC1=O` (configuration not stated), the Potency result in [15], in [19], in test [1], in test [4], in [16] and in test [10] was “inactive” throughout. Moreover, the Potency result in test [11] was “inactive”. Also, the molecule was classed as inactive in test [5], in test [6], in [9] and in [12].
